target: Carbonic anhydrase 2 (Homo sapiens) (UniProt P00918); experiment: compounds binding carbonic anhydrase 2 – biochemical, small-molecule microarray, Alexa647-labelled CAII, profiling panel (AID 1122); details: CAII-A647 binding fluorescence, higher = more signal

| Structure (SMILES) | composite z-score |
| --- | --- |
| CC(C)=CCN[C@H](CO)c1ccccc1 | -0.115 |
| CCCC#C[Si](O[C@H](CC)c1cn(Cc2cccc(Cl)c2)nn1)(C(C)C)C(C)C | 0.182 |
| C=CCOC(=O)[C@H]1[C@@H]2C(=O)O[C@@H](c3ccccc3)[C@@H](c3ccccc3)N2[C@@H](c2ccc(OCCOC(=O)[C@H]3C[C@H]4C(=O)N[C@@H](CCCCNC(C)=O)C(=O)N4[C@H]3c3cccc(OCCO)c3)cc2)[C@]12C(=O)Nc1ccccc12 | 0.392 |
| C=C(COC)/C(=C/C[C@@H](OC(=O)c1ccncc1)c1ccc(CO)o1)c1cc(C(=O)OC)ccc1OC | 0.482 |
| CC(C)C(=C=CC[C@@H](O)c1ccc(OCCO)cc1)C[C@@H](O)COCc1ccccc1 | 0.624 |
| CCCCCCc1nc(-c2cc(C)c(OC)c(C)c2)cc2c1[Si](C(C)C)(C(C)C)OC2 | 0.0878 |
| COc1cc2c(cc1O)C(C1CC1)N(Cc1sc3ccccc3c1Cl)CC2 (stereo unspecified) | 0.76 |
| COCCOC(=O)N1C(=O)[C@@]2(c3cc(C#CCC(C(=O)OC)C(=O)OC)ccc31)[C@H](C(=O)N1CCN(c3ncccn3)CC1)[C@H]1C(=O)O[C@H](c3ccccc3)[C@H](c3ccccc3)N1[C@@H]2c1ccccc1OCCO | 0.347 |
| C[C@H]1NC(=O)[C@@]23C(=O)N[C@@H](Cc4ccccc4)C2[C@H](C)[C@@]2(C)O[C@H]2C3/C=C/C/C=C\CNC(=O)[C@@H]2CCCN2C1=O (stereo partly specified) | 0.507 |
| CCOC(=O)C[C@H]1[C@H](OC(=O)c2ccc(C(=O)c3ccccc3)cc2)[C@@H](NC(=O)c2ccc3ccccc3n2)c2cc(OCCCO)ccc2N1C(=O)c1ccccc1 | 0.249 |
| CCCC[C@@H]1C[C@H]1[C@@H](NC(=O)c1cccs1)c1ccc(-c2ccccc2)cc1 | 0.254 |
| COC(=O)[C@@]1(Cc2ccc(OC)cc2)[C@H]2c3cc(C(=O)N4CCCC4)n(Cc4ccc(O)c(OC)c4)c3C[C@H]2CN1C(=O)c1ccccc1 | 0.845 |
| [N-]=[N+]=NCc1ccccc1C[C@]1(C(N)=O)COC(c2ccc(OCCCO)cc2)=N1 | 0.656 |
| C=C(COC)C(=O)CC[C@@H](OC(C)=O)c1ccc(CO)o1 | 0.662 |
| O=C1c2ccccc2[C@](Cc2ccccc2I)(C(=O)NCCN2CCOCC2)[C@H](c2ccc(CO)cc2)N1Cc1ccccc1Cl | 0.652 |
| COCCCNC(=O)[C@]1(CCC(=O)OC(C)(C)C)N=C(c2ccc(OCCCO)cc2)O[C@@H]1c1ccccc1CN=[N+]=[N-] | 0.78 |
| C=CCNC(=O)[C@@H]1[C@H]2C(=O)O[C@H](c3ccccc3)[C@H](c3ccccc3)N2[C@H](c2ccc(OCCO)cc2)[C@@]12C(=O)Nc1ccc(C#CCC(C(=O)OC)C(=O)OC)cc12 | 0.641 |
| COc1cc2c(cc1OC)CN(C(=O)[C@@H]1[C@H]3C(=O)O[C@H](c4ccccc4)[C@H](c4ccccc4)N3[C@H](c3ccccc3OCCO)[C@@]13C(=O)Nc1ccc(C#CCCO)cc13)CC2 | 0.402 |

| Structure (SMILES) | composite z-score |
| --- | --- |
| C=CCC(OC(C)=O)[C@@H]1[C@@H](N(Cc2cc3ccccc3o2)C(=O)c2cccc3ccccc23)c2cc(OCCCO)ccc2N1C(=O)c1ccc(-c2ccccc2)cc1 (stereo partly specified) | -0.0159 |
| COC(=O)[C@@]1(Cc2ccc(F)cc2)[C@H]2c3cc(C(=O)N4CCCC4)n(CCCNc4ncc(C(F)(F)F)cc4Cl)c3C[C@H]2CN1C(=O)c1ccccc1 | 0.728 |
| CC(C)N1C(=O)c2ccccc2[C@](C)(C(=O)NCCN2CCOCC2)[C@@H]1c1ccc(CO)cc1 | 0.766 |
| CC(C)C(=C=CC[C@@H](O)c1ccc(OCCO)cc1)C[C@@H](O)c1ccccn1 | 0.368 |
| CO[C@H]1O[C@H](CO)[C@@H](OC(=O)Nc2ccc(Oc3ccccc3)cc2)[C@H](OC(=O)Nc2ccc3c(c2)OCO3)[C@H]1OC(=O)Nc1ccc2c(c1)OCO2 | 0.471 |
| C=CCOC(=O)[C@H]1[C@@H]2C(=O)O[C@@H](c3ccccc3)[C@@H](c3ccccc3)N2[C@@H](c2ccc(OCCOC(=O)[C@@H]3C[C@@H]4C(=O)N[C@@H](CC(C)C)C(=O)N4[C@@H]3c3ccc(O)cc3)cc2)[C@]12C(=O)Nc1ccccc12 | 0.592 |
| O=C(c1ccccc1)N1C(=O)[C@]2(COC(c3ccc(OCCCO)cc3)=N2)Cc2ccccc21 | 0.566 |
| CCCc1cc2c(n1Cc1cc(F)cc(F)c1)C(C)C1CN(C(=O)c3ccccc3)C(C)(C(=O)OC)C21 (stereo unspecified) | 0.633 |
| O=C(c1ccccc1)N1C(=O)[C@@]2(Cc3ccccc31)N=C(c1ccc(OCCCO)cc1)O[C@H]2c1ccccc1 | 0.575 |
| CO[C@H]1O[C@H](CO)[C@@H](OC(=O)Nc2ccccc2)[C@H](OC(=O)Nc2ccccc2)[C@@H]1OC(=O)Nc1ccccc1 | 0.824 |
| COc1ccc(CCNC(=O)[C@@]2(Sc3ccc(C)cc3)CC(=O)N(C3Cc4ccccc4C3)[C@@H]2c2ccc(CO)cc2I)cc1 | 0.729 |
| CCCCCN1CC=CC23O[C@@H]4C=CCCOC(=O)C4[C@H]2C(=O)N(CCCCCO)[C@@H]3C1=O (stereo partly specified) | 0.846 |
| COc1cc2c(cc1OC)CN(C(=O)[C@H]1[C@@H]3C(=O)O[C@@H](c4ccccc4)[C@@H](c4ccccc4)N3[C@@H](c3ccc(O)cc3)[C@]13C(=O)Nc1ccc(C#CCCO)cc13)CC2 | 0.213 |
| CN1C=C(C(=O)OCCS(C)(=O)=O)C(C(=O)OCCS(C)(=O)=O)=CC(c2ccc(CO)cc2)=CC1C1CC1 (stereo unspecified) | 0.497 |
| C=C[C@H](CO[Si](CC)(CC)CC)N(Cc1ccc(OC(C)=O)c(OC)c1)S(=O)(=O)c1ccc(Br)cc1 | 0.56 |
| C[N+](C)(C)CCCCCCNC(=O)[C@@H]1C[C@@H]2C(=O)N[C@@H](Cc3ccccc3)C(=O)N2[C@@H]1c1cccc(OCCO)c1 | 0.668 |
| NC(=O)[C@@H]1[C@H]2C(=O)O[C@H](c3ccccc3)[C@H](c3ccccc3)N2[C@H](c2ccc(O)cc2)[C@@]12C(=O)Nc1ccccc12 | 0.75 |
| C=C(CCCC)/C(=C/C[C@@H](OC(C)=O)c1ccc(OCCO)cc1)c1cnc2ccccc2c1 | 0.718 |

From PubChem BioAssay
